From PubChem BioAssay AID1159580 (chemical genetic matrix, 2015)
The whole screen tested about 5,500 compounds, of which about 2,000 (36%) were called active. Roughly 18% stayed inconclusive and do not appear here. Rule as the data show it: active = normalized growth mostly below about 0.91 (no sharp cut-off); inconclusive = no clear call, values can overlap the other calls; inactive = mostly above about 0.92. The list shows a part of the results.

Experiment: chemical genetic growth profiling, strain panel (AID 1159580);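 also: tested at 20 µM; growth read once vehicle control cultures reached saturation at 30 °C; 1 = growth at the plate median or of vehicle wells; lower values mean less growth of the strain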
Conditions: S. cerevisiae deletion strains, growth OD

Measured: normalized growth

C=CCCCCCCCCCCCC(O)CC(O)CO (centres undefined) (tested in a mixture with another compound)
inactive: locus YKL068W, hits give low values 1 | locus YOL012C, strain htz1 1.15
active: locus YBR021W, strain FUR4, hits give low values 0.426 | locus YBR229C, strain ROT2, hits give low values 0.531 | locus YCL029C, strain bik1, hits give low values 0.253 | locus YDL035C, strain GPR1, hits give low values 0.359 | locus YDL074C, strain BRE1, hits give low values 0.208 | locus YDL101C, strain DUN1, hits give low values 0.242 | locus YDL185W, strain tfp1, hits give low values 0.611 | locus YDL192W, strain arf1, hits give low values 0.231 | locus YDR101C, strain arx1, hits give low values 0.471 | locus YDR150W, strain NUM1, hits give low values 0.637 | locus YDR162C, strain NBP2, hits give low values 0.281 | locus YDR318W, strain mcm21, hits give low values 0.224 | locus YDR388W, hits give low values 0.496 | locus YDR502C, strain sam2, hits give low values 0.347 | locus YEL061C, strain CIN8, hits give low values 0.177 | locus YER110C, hits give low values 0.27 | locus YER155C, strain BEM2, hits give low values 0.0936 | locus YER167W, strain BCK2, hits give low values 0.276 | locus YGL078C, strain dbp3, hits give low values 0.465 | locus YGL086W, strain mad1, hits give low values 0.145 | locus YGL248W, strain PDE1, hits give low values 0.165 | locus YGR135W, strain pre9, hits give low values 0.335 | locus YGR252W, strain gcn5, hits give low values 0.407 | locus YHR030C, strain SLT2, hits give low values 0.21 | locus YHR079C, strain IRE1 (second series), hits give low values 0.253 | locus YHR094C, strain hxt1, hits give low values 0.198 | locus YHR129C, strain ARP1, hits give low values 0.248 | locus YHR200W, strain rpn10, hits give low values 0.328 | locus YIL066C, strain RNR3, hits give low values 0.217 | locus YIL073C, strain SPO22, hits give low values 0.544 | locus YIL125W, strain kgd1, hits give low values 0.288 | locus YIR030C, strain dcg1, hits give low values 0.341 | locus YJL095W, strain BCK1, hits give low values 0.139 | locus YJL134W, strain LCB3, hits give low values 0.273 | locus YJL168C, strain set2, hits give low values 0.521 | locus YJL187C, strain SWE1 (second series), hits give low values 0.386 | locus YKL009W, strain mrt4, hits give low values 0.274 | locus YKL085W, strain MDH1 (second series), hits give low values 0.343 | locus YKL085W, strain MDH1, hits give low values 0.343 | locus YKR001C, strain vps1, hits give low values 0.123 | locus YLR039C, strain RIC1, hits give low values 0.46 | locus YLR058C, strain SHM2, hits give low values 0.301 | locus YLR102C, strain apc9, hits give low values 0.225 | locus YLR262C, strain YPT6, hits give low values 0.355 | locus YLR268W, strain sec22, hits give low values 0.308 | locus YLR330W, strain CHS5, hits give low values 0.097 | locus YLR371W, strain rom2, hits give low values 0.204 | locus YLR418C, strain cdc73, hits give low values 0.186 | locus YML016C, strain PPZ1, hits give low values 0.218 | locus YML032C, strain rad52, hits give low values 0.201 | locus YML124C, strain tub3, hits give low values 0.503 | locus YMR078C, strain ctf18, hits give low values 0.125 | locus YMR223W, strain ubp8, hits give low values 0.159 | locus YMR263W, strain SAP30, hits give low values 0.32 | locus YMR307W, strain GAS1, hits give low values 0.241 | locus YNL067W, strain RPL9B, hits give low values 0.56 | locus YNL153C, strain GIM3, hits give low values 0.365 | locus YNL233W, strain BNI4, hits give low values 0.141 | locus YNL250W, strain rad50, hits give low values 0.734 | locus YNL271C, strain bni1, hits give low values 0.526 | locus YNL298W, strain CLA4, hits give low values 0.384 | locus YNL307C, strain MCK1, hits give low values 0.0684 | locus YNR052C, strain pop2, hits give low values 0.426 | locus YOL006C, strain TOP1, hits give low values 0.149 | locus YOL147C, strain pex11, hits give low values 0.104 | locus YOR061W, strain CKA2, hits give low values 0.0632 | locus YOR069W, strain VPS5, hits give low values 0.559 | locus YOR136W, strain idh2, hits give low values 0.136 | locus YOR144C, strain elg1, hits give low values 0.236 | locus YOR184W, strain ser1, hits give low values 0.129 | locus YOR316C, strain cot1, hits give low values 0.354 | locus YPL241C, strain CIN2, hits give low values 0.114 | locus YPR119W, strain clb2, hits give low values 0.148 | locus YPR141C, strain kar3, hits give low values 0.824 | locus YPR163C, strain tif3, hits give low values 0.205 | locus YPR167C, strain met16, hits give low values 0.203 | strain wtn01, hits give low values 0.337
